{"source": "PubChem BioAssay AID1851", "about": "(National Center for Advancing Translational Sciences (NCATS), 2009)", "note": "Out of some 16,000 compounds screened, about 2,600 (16%) were called active. About 20% were inconclusive and are not listed. Only a sample is shown. Values without a mark were called inactive. Calls follow the shape of the dose curve; as a rule, active = well fitted curve in the direction sought with a large enough effect; inconclusive = small, poorly fitted or top-dose-only effect, or effect the other way; inactive = no such curve, though single readings can be large or run the other way. % is scaled to controls: 0 for no effect and ±100 for the full control effect."}
{"molecular_target": "Cytochrome P450 2D6 (Homo sapiens) (UniProt P10635)", "sequence (P10635 whole entry, looked up)": "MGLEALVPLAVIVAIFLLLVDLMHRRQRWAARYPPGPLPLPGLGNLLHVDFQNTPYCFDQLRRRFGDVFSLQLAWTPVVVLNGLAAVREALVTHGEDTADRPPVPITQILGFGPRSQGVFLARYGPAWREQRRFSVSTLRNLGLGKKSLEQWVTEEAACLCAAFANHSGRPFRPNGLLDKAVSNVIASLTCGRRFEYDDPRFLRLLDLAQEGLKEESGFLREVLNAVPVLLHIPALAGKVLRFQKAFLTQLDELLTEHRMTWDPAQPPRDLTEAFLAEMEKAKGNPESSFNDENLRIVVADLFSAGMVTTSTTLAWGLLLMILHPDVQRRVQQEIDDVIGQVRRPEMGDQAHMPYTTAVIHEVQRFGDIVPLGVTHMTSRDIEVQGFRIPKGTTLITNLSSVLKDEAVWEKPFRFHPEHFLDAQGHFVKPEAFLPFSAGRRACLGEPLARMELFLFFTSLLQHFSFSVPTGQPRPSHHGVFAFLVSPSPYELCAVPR", "experiment": "Cytochrome panel assay with activity outcomes", "settings": "recombinant CYP, pro-luciferin dealkylation, luminescence, p450-cyp2d6; series mostly up to 57.1 µM; activity, negative = inhibition: at the top concentration"}
{"smiles": "CC(=O)OCc1c(C(F)(F)F)nn(C)c1Sc1ccccc1", "activity, negative = inhibition": "-12.7%"}
{"smiles": "COc1ccc(Oc2c(C=O)c3ccccc3n2C)cc1", "activity, negative = inhibition": "2.31%"}
{"smiles": "CCN(CC)S(=O)(=O)c1ccc(NC(=O)COC(=O)c2ccc(Br)o2)cc1", "AC50": "3.16 µM (active)"}
{"smiles": "Clc1ccccc1-c1ccc2ncnc(N3CCNCC3)c2c1", "activity, negative = inhibition": "-6.85%"}
{"smiles": "O=c1c(-c2ccc(F)c(F)c2)nc2cncnc2n1C1CC1", "activity, negative = inhibition": "-0.558%"}
{"smiles": "COc1ccc2nc(NC(C)=O)sc2c1", "activity, negative = inhibition": "-22%"}
{"smiles": "CC(NC(=O)Cn1cnc([N+](=O)[O-])n1)c1ccccc1", "note": "(stereo unspecified)", "activity, negative = inhibition": "11%"}
{"smiles": "CN(C)CCn1nnnc1SCC1=C(C(=O)O)N2C(=O)[C@@H](NC(=O)Cc3csc(N)n3)[C@@H]2SC1", "activity, negative = inhibition": "-1.78% [at 25.6 µM]"}
{"smiles": "S=C(Nc1ccc2c(c1)Cc1ccccc1-2)Nc1ccc2c(c1)Cc1ccccc1-2", "activity, negative = inhibition": "1.03% [at 11.4 µM]"}
{"smiles": "COc1ccccc1NC(=O)[C@H](COCc1ccccc1)NC(=O)OC(C)(C)C", "activity, negative = inhibition": "-16.4%"}
{"smiles": "CCOC(=O)C1=C(C)NC(C)=C(C(=O)OCC)C1c1sccc1C", "activity, negative = inhibition": "-25.9%"}
{"smiles": "CCCCCCCCC(=O)N/N=C/c1ccccn1", "activity, negative = inhibition": "-37.8%"}
{"smiles": "N#CCCn1c(=O)cnc2cnc(OCc3ccccc3)nc21", "activity, negative = inhibition": "-3.27%"}
{"smiles": "COc1ccccc1-c1nc(N(C)Cc2ccco2)c2ccccc2n1", "AC50": "1 µM (active)"}
{"smiles": "CC(C)(C)n1nc2c(c1NC(=O)c1ccc(S(=O)(=O)N3CCCCC3)cc1)CS(=O)C2", "note": "(stereo unspecified)", "activity, negative = inhibition": "-11.7%"}
{"smiles": "Oc1ccc([C@@H]2CNCc3sccc32)cc1O", "activity, negative = inhibition": "-12.1%"}
{"smiles": "CCCCOC(=O)CCc1c(C)[nH]c(=O)c(C#N)c1C", "activity, negative = inhibition": "-6.68%"}
{"smiles": "CO[C@H]1COC(=O)C/C=C\\[C@H](C)[C@@H](NS(=O)(=O)c2ccc(C)cc2)COC(=O)CCC[C@@H]1C", "activity, negative = inhibition": "8.76% [at 11.4 µM]"}
{"smiles": "CCSc1ncnc2c1sc1nc(-c3ccco3)c3c(c12)CC(C)(C)OC3", "activity, negative = inhibition": "-3.51%"}
{"smiles": "CC(=O)N[C@@H](Cc1c[nH]c2ccccc12)C(=O)OCc1cc(C(F)(F)F)cc(C(F)(F)F)c1", "activity, negative = inhibition": "17.4%"}
{"smiles": "CN(C)Cc1cc(C(C)(C)C)ccc1-c1ccc(C(C)(C)C)cc1CN(C)C", "activity, negative = inhibition": "4.2% [at 11.4 µM]"}
{"smiles": "COCCNc1nc(SCc2ccccc2)nc2sc3c(c12)CCC3", "activity, negative = inhibition": "-18.8%"}
{"smiles": "c1cncc(-c2cccnc2)c1", "activity, negative = inhibition": "-3.3%"}
{"smiles": "Cc1cccc(NC(=O)CSc2nnc(-c3ccco3)c(-c3ccco3)n2)c1C", "AC50": "12.6 µM (active)"}
{"smiles": "CC(CC(=O)Nc1ccc(Cl)c([N+](=O)[O-])c1)c1ccccc1", "note": "(stereo unspecified)", "AC50": "0.447 µM (active)"}
{"smiles": "OC[C@@H]1NC[C@@H](O)[C@H]1O", "activity, negative = inhibition": "7.62%"}
{"smiles": "CCCNc1nc(NCC)nc(OC)n1", "activity, negative = inhibition": "3.27%"}
{"smiles": "O=C(Nc1cnn(Cc2ccc(Cl)cc2)c1)c1ccc([N+](=O)[O-])cc1", "activity, negative = inhibition": "-21.1%"}
{"smiles": "COC(=O)c1sccc1NC(=O)CSc1cc(Cl)ccc1Cl", "activity, negative = inhibition": "-7.42%"}
{"smiles": "Cc1cc2nc(-c3ccc(SCC(=O)N4CCc5ccccc54)nc3)[nH]c2cc1C", "activity, negative = inhibition": "-4.65%"}
{"smiles": "Cc1cccc(CNc2ccnc(-c3ccccc3CN(C)C)n2)c1", "AC50": "2.51 µM (active)"}
{"smiles": "O=C(CCCN1CC=C(n2c(=O)[nH]c3ccccc32)CC1)c1ccc(F)cc1", "AC50": "3.16 µM (active)"}
{"smiles": "CCNc1ncc2nc(-c3cccs3)c(=O)n(C)c2n1", "activity, negative = inhibition": "6.42%"}
{"smiles": "c1ccc2cc(NCNc3ccc4ccccc4c3)ccc2c1", "AC50": "1 µM (active)"}
{"smiles": "Cc1nc(Cl)c(C#N)cc1-c1ccccc1", "activity, negative = inhibition": "-1.78%"}
{"smiles": "CO[C@H]1[C@H](O[C@H]2O[C@@H](C)[C@@H](O[C@@H]3C[C@](C)(O)[C@H](OC(=O)CC(C)C)[C@H](C)O3)[C@@H](N(C)C)[C@@H]2O)[C@@H](CC=O)C[C@@H](C)[C@@H](O)/C=C\\C=C/C[C@@H](C)OC(=O)C[C@H]1OC(C)=O", "activity, negative = inhibition": "3.01% [at 25.6 µM]"}
{"smiles": "Cc1ccc(-n2nc3c(c2NC(=O)c2cccs2)CSC3)cc1", "activity, negative = inhibition": "5.05%"}
{"smiles": "O=C(c1cc(Br)ccc1O)c1cc(Br)ccc1O", "activity, negative = inhibition": "-11.4% [at 11.4 µM]"}
{"smiles": "CC(C)(C)OC(=O)NCCc1nnc(SCC(=O)Nc2cccc(Cl)c2)o1", "activity, negative = inhibition": "-19.6%"}
{"smiles": "COc1ccccc1CCn1c(=O)c(-c2cc(F)cc(F)c2)nc2cncnc21", "activity, negative = inhibition": "-11.2%"}
{"smiles": "CCCNC1CCS(=O)(=O)C1", "note": "(stereo unspecified)", "activity, negative = inhibition": "-3.84%"}
{"smiles": "COCCn1c(C)cc(C2=NNC(=Nc3ccc(F)cc3)SC2)c1C", "AC50": "7.94 µM (active)"}
{"smiles": "Clc1ccc(Cl)c(SCCCN2CCNCC2)c1", "AC50": "2.51 µM (active)"}
{"smiles": "Cc1ccc(N=Nc2c(=O)[nH]n3c(C)cc(C)nc23)cc1", "activity, negative = inhibition": "25.6%"}
{"smiles": "CCOC(=O)c1cnn(CCOC(=O)C(C)(C)C)c1NC(=O)C(C)(C)C", "activity, negative = inhibition": "-4.94%"}
{"smiles": "CCC/C=C(\\CCC)C(NS(=O)(=O)c1ccc(C(F)(F)F)cc1)c1ccc(C(=O)OC)cc1", "note": "(stereo unspecified)", "activity, negative = inhibition": "2.44%"}
{"smiles": "Cn1cc(-c2nc3cnc(N4CCOCC4)nc3n(CCC#N)c2=O)c2ccccc21", "activity, negative = inhibition": "6.34%"}
{"smiles": "CCn1c(-c2ccc(N(C)C)cc2)nc2ccccc21", "activity, negative = inhibition": "-108%"}
{"smiles": "CS(=O)(=O)Nc1cccc(-c2nccc(-n3ccnc3)n2)c1", "AC50": "12.6 µM (active)"}
{"smiles": "Cc1cc(NC(=O)c2ccc(S(=O)(=O)N(C)C)cc2)n(-c2ccccn2)n1", "activity, negative = inhibition": "6.95%"}
{"smiles": "Cc1nc(SC2CC(=O)N(c3ccc([N+](=O)[O-])cc3)C2=O)nc2c1CCCC2", "note": "(stereo unspecified)", "activity, negative = inhibition": "-1.33%"}
